# Experimental data taken from PubChem BioAssay (EPA / NIEHS).
# Results filed as inconclusive are left out. Calls of active or inactive are those of the source. The calls were made as follows: active = hit-call score of the fitted dose curve at least 0.9, where 1 is the maximum; inconclusive = response in the unintended direction; inactive = score below 0.9.
# Read-out: HMG-CoA synthase (HMGCS2), HMGCS2 (gene 3158)
# Assay: CLD_HMGCS2_48hr: CellzDirect (CLD) Gene Expression Assay for HMG-CoA synthase (HMGCS2) at 48 hours (AID 2283711)
# Description: CLD_48hr is a cell-based, multiplexed-readout assay that uses hepatocyte, a human liver primary cell, with measurements taken at 48 hours after chemical dosing in a 96-well plate.CLD_HMGCS2_48hr is one of 16 assay component(s) measured or calculated from the CLD_48hr assay. It is designed to make measurements of mRNA induction, a form of inducible reporter, as detected with chemiluminescence signals by Quantitative Nuclease Protection Assay (qNPA) technology.Data from the assay component CLD_HMGCS2_48hr was analyzed at the endpoint, CLD_HMGCS2_48hr, in the positive analysis fitting direction relative to DMSO as the negative control and baseline of activity. Using a type of inducible reporter, gain-of-signal activity can be used to understand changes in the reporter gene as they relate to the gene HMGCS2. Furthermore, this assay endpoint can be referred to as a primary readout. To generalize the intended target to other relatable targets, this assay endpoint is annotated to the lyase intended target family, where subfamily is HMG-CoA synthase.
# Human hepatocyte cultures were treated daily for two consecutive days with fresh dosing solutions containing appropriate concentrations of the 320 ToxCast chemicals (chemical identities were blinded to CellzDirect and other ToxCast collaborators), vehicle control (0.2% DMSO), and positive control inducers as summarized in Table 1. Due to the large number of treatment groups and chemicals examined, the ToxCast chemicals were divided into two groups (spanning two independent cultures of hepatocytes from separate donor preparations (Hu778: ToxCast plates 1 and 2; Hu776: ToxCast plates 3 and 4). Each preparation of human hepatocyte cultures was treated with respective vehicle control, medium only control, set of six positive controls/reference chemicals for the five hepatic receptor pathways, and a subset of eight of the ToxCast chemicals (indoxacarb, pyrithiobac-sodium, norflurazon, cyhalofop-butyl, methomyl, thiram, acetochlor, and propiconazole). These replicate data, coupled with internal replicates designed within the blinded ToxCast chemical library, provided additional data to evaluate interindividual differences between hepatocyte preparations and their potential impact on chemical profiles.Cell morphology and integrity were evaluated using phase-contrast microscopy as an indicator of hepatocyte cell health (Tyson & Green, 1987). Cultures for each treatment group (i.e., media, vehicle [0.2% DMSO], positive control inducers [multiple concentrations], and the ToxCast chemicals [multiple concentrations]) were observed and cell morphology was assessed relative to vehicle control cultures at each harvest time point (0, 6, 24, or 48 h). […] Images were evaluated at the conclusion of the study to assess changes in cell integrity and account for the effects of chemical exposure on uncharacteristic changes in concentration-dependent gene expression profiles. The results from these determinations of apparent cytotoxicity were annotated (yes/no) alongside the corresponding qNPA data for reference.At the conclusion of each treatment period, hepatocyte cultures (96-well) were washed with 1 volume of HBSS, lysed by addition of 25 ul ArrayPlate lysis buffer (HTG, Tucson, AZ), and 70 ul/well of Denaturation Oil, denatured by incubation at 95C for 10 min, and frozen at approximately -70C until analysis by nuclease protection assay (qNPA) (Roberts et al., 2007). For qNPA analysis, cell lysates were thawed at 50C for approximately 30 min, qNPA probes were added, and samples were incubated at 95C for 10 min to begin the detection process by denaturing the target RNA, dissociating the duplexes and secondary structure hybridization. At the conclusion of the hybridization period, S1 nuclease reagent was added to each sample to digest all nonprotected nucleotides at 50C for 60-90 min. […]
SMILES,outcome,AC50
CC[C@H](C)[C@H]1O[C@]2(C=C[C@@H]1C)C[C@@H]1C[C@@H](C/C=C(\C)[C@@H](O[C@H]3C[C@H](OC)[C@@H](O[C@H]4C[C@H](OC)[C@@H](NC)[C@H](C)O4)[C@H](C)O3)[C@@H](C)/C=C/C=C3\CO[C@@H]4[C@H](O)C(C)=C[C@@H](C(=O)O1)[C@]34O)O2,inactive,
CCOP(=S)(OCC)Oc1ccc([N+](=O)[O-])cc1,inactive,
COP(=O)(OC)C(O)C(Cl)(Cl)Cl (stereo not given),inactive,
CNC(=O)ON=C(SC)C(=O)N(C)C,inactive,
CCCCSP(=O)(SCCCC)SCCCC,inactive,
Cc1ccn2nc(S(=O)(=O)Nc3c(F)cccc3F)nc2n1,inactive,
COP(=O)(OC)SCn1c(=O)oc2cc(Cl)cnc21,inactive,
CC(=NC#N)N(C)Cc1ccc(Cl)nc1,inactive,
COP(=O)(NC(C)=O)SC (stereo not given),inactive,
CCOP(=S)(OCC)Oc1ccc2c(C)c(Cl)c(=O)oc2c1,,12.5 nM (active)
O=C(O)c1cc(Oc2ccc(C(F)(F)F)cc2Cl)ccc1[N+](=O)[O-],,26 nM (active)
CCCSP(=O)(OCC)SCCC,inactive,
CCCSP(=O)(OCC)Oc1ccc(Br)cc1Cl (stereo not given),inactive,
CC(C1CC1)C(O)(Cn1cncn1)c1ccc(Cl)cc1 (stereo not given),inactive,
CN1COCN(Cc2cnc(Cl)s2)C1=N[N+](=O)[O-],inactive,
CCCOc1nn(C(=O)NS(=O)(=O)c2ccccc2C(=O)OC)c(=O)n1C,inactive,
N#CSCSC#N,inactive,
CC(C)N(C(=O)SCC(Cl)=C(Cl)Cl)C(C)C,inactive,
COc1cc(OC)nc(Sc2cccc(Cl)c2C(=O)O)n1,inactive,
CCCCOC(=O)[C@@H](C)Oc1ccc(Oc2ccc(C#N)cc2F)cc1,inactive,
CCCCN(CC)c1c([N+](=O)[O-])cc(C(F)(F)F)cc1[N+](=O)[O-],inactive,
CN(C)C(=O)Nc1cccc(C(F)(F)F)c1,inactive,
CCNc1nc(Cl)nc(NC(C)(C)C#N)n1,inactive,
C[N+]1(C)CCCCC1,inactive,
C=C(C)[C@H]1Cc2c(ccc3c2O[C@@H]2COc4cc(OC)c(OC)cc4[C@@H]2C3=O)O1,inactive,
CCc1cnc(C2=NC(C)(C(C)C)C(=O)N2)c(C(=O)O)c1 (stereo not given),inactive,
C#CC(C)(C)NC(=O)c1cc(Cl)cc(Cl)c1,,9.4 nM (active)
CC(COc1ccc(Oc2ccccc2)cc1)Oc1ccccn1 (stereo not given),inactive,
CC1=NNC(=O)N(/N=C/c2cccnc2)C1,inactive,
CN(C)[C@@H]1C(=O)C(C(N)=O)=C(O)[C@@]2(O)C(=O)C3=C(O)c4c(O)cccc4[C@@](C)(O)[C@H]3[C@H](O)[C@@H]12,,164 nM (active)
